# How the values were obtained:
# Assay in all cases: PBM binding z-score (relative to random genomic background probes); higher = stronger binding; sequences stand for … in GC…GCGATTGACAGCGTAGAATGAAGG
# [1] = test system: PPARg:RXRa DBDmut IVT, anti-RXR (DBD mutation: RXRa K156A/R161A, NR concentration 270 nM, RXRa partner concentration 90 nM)
# Outline: (§1)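 Random background probes are the reference for binding z-scores. These scores derive from regression-normalized fluorescence on custom Agilent 4×180K protein-binding microarrays incubated 1 h with ligand-free nuclear receptor dimers. Binding was detected with antibodies against each partner (one per run).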
# [2] = test system: PPARg:RXRa IVT, anti-PPARg (NR concentration 270 nM, RXRa partner concentration 90 nM)
# Outline: as §1
# [3] = test system: PPARg DBDmut:RXRa IVT, anti-PPARg (DBD mutation: PPARg1 K132A/R137A, NR concentration 270 nM, RXRa partner concentration 90 nM)
# Outline: as §1
# [4] = test system: PPARg DBDmut IVT, anti-PPARg (DBD mutation: PPARg1 K132A/R137A, NR concentration 270 nM)
# Outline: as §1
# [5] = test system: PPARg homodimer (NR concentration 180 nM)
# Outline: as §1
# [6] = test system: PXR:RXRa (NR concentration 270 nM, RXRa partner concentration 90 nM)
# Outline: as §1
# [7] = test system: PXR homodimer (NR concentration 270 nM)
# Outline: as §1
# [8] = test system: RARa:RXR (NR concentration 270 nM, RXRa partner concentration 90 nM)
# Outline: as §1
# [9] = test system: RARa homodimer (NR concentration 270 nM)
# Outline: as §1
# [10] = test system: RARb:RXRa (NR concentration 270 nM, RXRa partner concentration 90 nM)
# Outline: as §1
# [11] = test system: RARb homodimer (NR concentration 270 nM)
# Outline: as §1
# [12] = test system: RARg:RXRa (NR concentration 270 nM, RXRa partner concentration 90 nM)
# Outline: as §1
# [13] = test system: RARg homodimer (NR concentration 270 nM)
# Outline: as §1
# [14] = test system: RXRa DBDmut IVT, anti-RXR (DBD mutation: RXRa K156A/R161A, NR concentration 90 nM)
# Outline: as §1
# [15] = test system: RXRa homodimer (NR concentration 180 nM)
# Outline: as §1
# [16] = test system: THRa:RXRa (NR concentration 90 nM, RXRa partner concentration 90 nM)
# Outline: as §1
# [17] = test system: THRa homodimer (NR concentration 90 nM)
# Outline: as §1
# [18] = test system: VDR homodimer (NR concentration 270 nM)
# Outline: as §1
Sequence,PBM binding z-score [1],PBM binding z-score [2],PBM binding z-score [3],PBM binding z-score [4],PBM binding z-score [5],PBM binding z-score [6],PBM binding z-score [7],PBM binding z-score [8],PBM binding z-score [9],PBM binding z-score [10],PBM binding z-score [11],PBM binding z-score [12],PBM binding z-score [13],PBM binding z-score [14],PBM binding z-score [15],PBM binding z-score [16],PBM binding z-score [17],PBM binding z-score [18]
TAGCCTAGGTCATTGCGCCAGTATAGTACGCATC,1.65,2.83,1.15,0.064,1.7,1.89,-0.0218,2.62,-0.455,3.7,2.53,3.8,3.99,1.74,3,2.8,1.07,1.54
CCTCGGAGGACAGACGGTCAGAGCTGTCCGCTTT,-0.634,-0.745,-1.14,-1.66,-0.576,-0.726,-0.42,-0.842,-0.616,1.23,0.948,0.15,1.12,-0.152,-0.87,-0.0863,-0.156,-0.276
TCTGGTAGATCAAAGGTTAAGAAAGCCGAAGCCT,1.47,2.16,-0.482,0.322,0.978,1.97,0.168,2.79,0.25,1.91,1.4,1.89,0.73,0.747,3.05,1.33,-0.327,0.151
GCTATTAGTTGAAAGGGGAACCGAATGATTCTCG,0.8,0.272,-0.324,-0.088,0.558,-0.107,0.237,0.154,0.912,0.185,-0.167,0.105,0.00369,0.78,0.144,0.00231,-0.215,-0.125
GCAGACAGGTGTAACGCAGGTAACTCAGGGTGGC,-0.561,-0.366,-0.91,-1.52,-1.12,-0.578,-1.01,-0.502,-1.69,-0.603,-0.771,-0.375,-0.631,-0.861,-0.21,0.816,-0.935,-0.598
CCTGCTAGGTCATGATCAGCTAATCTACAGTATG,4.52,3.32,0.5,0.49,0.98,1.19,-0.328,2.08,0.216,3.7,2.57,3.89,4.57,1.65,2.85,2.75,0.661,0.00806
GCTATTACTTGAAAGGGCAACCGAATGATTCTCG,0.661,0.239,-0.509,0.326,0.811,0.499,-0.0796,0.627,0.826,2.17,2.01,1.27,1.27,0.581,0.965,0.521,-0.383,-0.15
ATATGTAGGTTATCGGGTCACTCAGTTTGCGCAT,7.7,7.75,1.5,2.23,3.69,3.61,4.7,3.72,1.9,2.68,3.37,3.31,3.06,1.56,3.33,3.59,3.18,2.36
CTCGAAAGGTCGTGCTCAAGTGAGTATACCAAAC,0.992,1.58,1.46,0.784,1.8,3.15,0.371,3.74,-0.14,3.97,2.33,4.27,3.66,2.31,4.62,2.31,-0.0165,1.15
GTATCAAGGTGAATAGGTCGTTGATGAGTAGGCG,3.31,4.02,1.21,0.758,1.45,0.996,0.271,2.01,0.786,2.14,1.83,2.77,1.78,0.056,1.81,2.29,0.898,0.555
CCTAGTTGGTCAGGATGTCACACACCGGATATGA,0.536,1.16,0.182,0.583,1.42,0.0986,0.254,0.0158,1.18,0.798,1.17,0.74,1.1,0.164,0.209,0.0669,0.525,0.443
GCTAGCAGGCCAGTTGGGTCACTCAATGACGGGC,0.163,0.353,-1.62,-2.01,-0.447,-0.0174,-0.643,0.497,-0.946,1.27,1.76,0.797,0.963,-1.01,0.522,1.45,0.0151,-0.361
CCTAGTTGGTCAGGAGGGCACACACCGGATATGA,0.374,1.62,-0.178,-0.301,1.22,0.369,0.17,0.233,0.714,1.71,1.73,1.52,1.53,-0.604,0.657,0.623,0.029,0.549
ATCTCTAAGTAAAGATAGTTCAGTGAATGCAAAT,0.013,-0.072,0.975,1.08,1.3,0.808,0.715,1.08,1.41,0.426,0.667,0.945,0.889,0.232,0.538,0.429,-0.328,0.578
TCAGACAGGTGAAGGTAACTCATGTACGCAGTCG,2.93,1.04,0.0578,0.317,0.397,0.672,0.214,0.117,0.348,1.04,0.741,0.76,0.656,1.32,1.02,0.677,0.193,0.0395
GCTATTAGTTGAAAGGGCAAGCGAATGATTCTCG,0.45,0.54,-0.251,0.055,1.28,0.469,0.0641,1.19,0.795,1.94,1.71,1.06,1.04,0.747,1.06,0.545,-0.289,0.401
CCTAGGAGGACAACAGGAGGTCAGAGCTGCCAGA,0.869,0.949,-0.763,-0.811,1.47,2.11,0.811,2.48,0.684,2.79,3.64,3.49,3.47,0.503,2.25,2.82,1.1,1.4
ATATGTAGGTTAGCTGTGGTCATTCAGACTAGGC,6.97,6.07,2.72,2.03,1.37,1.3,0.0563,1.3,0.467,1.2,1.13,0.752,0.985,0.139,0.643,3.29,-0.0944,0.494
ATCTCTAGGTAAGACCCAGTTCAGTGAAGAACGC,2.24,1.79,0.676,0.699,0.695,0.9,1.45,0.59,0.821,0.371,0.62,0.282,0.0331,0.175,0.283,0.738,0.878,1.3
TCATATAGGTAAAATGTGAAAGTCGGTGTGGTAA,4.79,2.51,0.236,0.643,0.891,0.357,0.248,0.634,0.307,0.176,-0.199,0.0549,-0.0961,1.45,0.646,-0.0922,-0.336,-0.00299
CAAACAAGGTCAAGAGGTCAAAGTCCGCTTCCCG,5.59,6.52,1.74,1.24,8.18,,5.91,,4.23,,6.24,,8.91,3.92,,,3.28,5.74
CAAACTAGGTCACAGAGGTCCAAGTCCGTGCGTA,8.78,9.18,3.75,2.44,2.41,3.43,0.225,3.05,0.32,4.22,3.68,4.67,5.11,1.99,3.35,3.83,1.52,2.2
TCATATAGGTAAACAGGGGAAAGTCCGTAAGTTA,4.67,3.46,1.62,0.87,1.18,0.921,0.414,1.21,0.805,0.676,0.507,0.245,0.0765,1.97,0.978,0.404,0.286,0.312
